# Data taken from the supplement of paper PMC9694430.
# What was measured:
# Assay in all cases: thermal shift delta Tm vs DMSO control; higher = stronger stabilization (binding)
# Conditions in all cases: 12.5 µM; protein concentration 2 µM
# LOC_OS04G57630-cb004 = tested on: LOC_OS04G57630-cb004
# Summary of the method: (§1)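 Compounds dissolved in DMSO were added to purified rice kinase domain constructs, which had been expressed in E. coli, for differential scanning fluorimetry. Each well held 19.5 μl of 2 μM kinase in 100 mM potassium phosphate pH 7.5, 150 mM NaCl, 10% glycerol and 5 × SYPRO Orange. Fluorescence was followed from 25°C to 95°C at a rate of 0.05°C/s. Shifts in Boltzmann-fitted melting temperature are triplicate means relative to DMSO-only protein.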
# LOC_OS05G07850-cb002 = tested on: LOC_OS05G07850-cb002
# Summary of the method: as §1
# LOC_OS05G16824-cb004 = tested on: LOC_OS05G16824-cb004
# Summary of the method: as §1
# LOC_OS05G28520-cb001 = tested on: LOC_OS05G28520-cb001
# Summary of the method: as §1
# LOC_OS05G30820-cb001 = tested on: LOC_OS05G30820-cb001
# Summary of the method: as §1
# LOC_OS05G43570-cb004 = tested on: LOC_OS05G43570-cb004
# Summary of the method: as §1
# LOC_OS06G16330-cb003 = tested on: LOC_OS06G16330-cb003
# Summary of the method: as §1
# LOC_OS06G22820-cb001 = tested on: T1, LOC_OS06G22820-cb001
# T1 sequence (whole entry): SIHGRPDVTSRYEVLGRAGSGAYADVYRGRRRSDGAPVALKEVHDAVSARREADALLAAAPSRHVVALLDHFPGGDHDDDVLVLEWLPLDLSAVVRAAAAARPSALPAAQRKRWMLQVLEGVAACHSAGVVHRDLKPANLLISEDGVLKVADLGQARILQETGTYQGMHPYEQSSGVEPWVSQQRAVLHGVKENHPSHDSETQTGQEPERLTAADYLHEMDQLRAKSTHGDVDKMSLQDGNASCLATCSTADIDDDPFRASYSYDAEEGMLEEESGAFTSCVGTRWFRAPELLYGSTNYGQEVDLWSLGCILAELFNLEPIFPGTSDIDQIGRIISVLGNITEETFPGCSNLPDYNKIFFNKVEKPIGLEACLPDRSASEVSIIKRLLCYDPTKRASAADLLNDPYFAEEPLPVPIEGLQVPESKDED
# Summary of the method: as §1
# LOC_OS07G06570-cb004 = tested on: LOC_OS07G06570-cb004
# Summary of the method: as §1
# LOC_OS07G07230-cb001 = tested on: LOC_OS07G07230-cb001
# Summary of the method: as §1
# Sequence of LOC_OS06G16330-cb003 (as listed by the source): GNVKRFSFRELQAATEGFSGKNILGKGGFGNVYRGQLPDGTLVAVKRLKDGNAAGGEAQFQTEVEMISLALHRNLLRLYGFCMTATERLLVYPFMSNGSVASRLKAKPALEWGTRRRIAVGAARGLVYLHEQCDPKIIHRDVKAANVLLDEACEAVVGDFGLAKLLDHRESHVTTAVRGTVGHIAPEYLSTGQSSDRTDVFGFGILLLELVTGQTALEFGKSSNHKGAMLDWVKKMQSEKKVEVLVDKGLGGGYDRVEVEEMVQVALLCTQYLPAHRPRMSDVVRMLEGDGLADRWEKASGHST
SMILES,thermal shift delta Tm (LOC_OS04G57630-cb004) [°C],thermal shift delta Tm (LOC_OS05G07850-cb002) [°C],thermal shift delta Tm (LOC_OS05G16824-cb004) [°C],thermal shift delta Tm (LOC_OS05G28520-cb001) [°C],thermal shift delta Tm (LOC_OS05G30820-cb001) [°C],thermal shift delta Tm (LOC_OS05G43570-cb004) [°C],thermal shift delta Tm (LOC_OS06G16330-cb003) [°C],thermal shift delta Tm (LOC_OS06G22820-cb001) [°C],thermal shift delta Tm (LOC_OS07G06570-cb004) [°C],thermal shift delta Tm (LOC_OS07G07230-cb001) [°C]
CN1CCN(c2ccc(-c3ccncc3-c3cc(F)c(O)c(F)c3)cc2)CC1,0.24,3.75,-0.65,0.95,0.41,0.25,1.09,0.54,0.48,0.18
CC(=O)c1c(C)c2cnc(Nc3ccc(N4CCNCC4)cn3)nc2n(C2CCCC2)c1=O,0.52,5.93,5.52,0.05,0.23,0.31,4.77,-0.1,0.7,0.73
O=C(Nc1cccc(C(F)(F)F)c1)c1cccc2cc(Oc3cc(CO)ncn3)ccc12,0.45,-0.21,-4.53,0.52,0.8,0.31,-0.18,0.78,0.98,0.86
Fc1ccc2[nH]ccc2c1-c1nc(N2CCOCC2)c2sc(CN3CCN(CC4CC4)CC3)cc2n1,-0.15,2.07,-1.52,0.19,0.44,0.12,-0.11,0.53,0.96,0.95
O=S(=O)(c1cccc2c(I)cccc12)N1CCCNCC1,-0.05,0.78,1.61,0.14,0.08,0.32,0.09,0.37,1.9,0.16
COc1ccc([C@@H]2OC[C@H]3[C@@H]2CO[C@@H]3c2ccc(O[C@@H]3O[C@H](CO)[C@@H](O)[C@H](O)[C@H]3O)c(OC)c2)cc1OC [Forsythin],-0.22,-0.42,-9.57,0.25,-0.02,0.21,-0.18,0.41,0.89,0.9
CNc1nc(-c2ccc3c(N)n[nH]c3c2)cc(N2C[C@@H](C(=O)NC3CCCCC3)CC[C@H]2C)n1,0.37,2.19,-1.52,0.81,0.31,0.65,0.1,0.79,1.92,0.33
Oc1c2ccccc2c2c3c(cccc13)N=N2,2.27,9.83,9.67,0.7,1.62,1,5.84,0.87,1.14,-0.13
Cc1ccc(NC(=O)c2cccc(N(C)C)c2)cc1NC(=O)c1ccc(O)cc1,0.32,0.13,0.14,0.63,0.58,0.61,0.4,0.59,0.77,0.22
"Cc1cc(Nc2ncnc3ccc(NC4=NC(C)(C)CO4)cc23)ccc1Oc1ccn2ncnc2c1 [Irbinitinib (ARRY-380, ONT-380)]",0.3,0.8,-0.96,0.07,0.07,0.33,-0.51,0.49,1.27,0.02
COc1ccc(CCNCc2ccc(OCc3ccc(Cl)nc3)c(OC)c2)cc1OC,0.32,-0.86,-5.08,0.09,0.33,-0.15,-0.05,0.26,0.85,0.59
COC(=O)Nc1ccc(-c2nc(N3CCOCC3)c3cnn(C4CCN(C(=O)OC)CC4)c3n2)cc1,0.06,0.49,-0.54,-0.26,0.57,0.65,-0.2,0.4,0.99,-0.41
COc1ccc(C(=O)Nc2sc3c(c2C(N)=O)CCCC3)cc1OC,0.24,5.8,-1.08,0.65,0.5,0.59,5.12,0.46,1.73,0.5
O=C(Nc1cccc(Nc2ncc(Br)c(NCCc3cnc[nH]3)n2)c1)N1CCCC1,7.51,10.4,13.2,-0.09,6.02,0.65,8.57,0.67,0.48,1.02
Cn1c(Nc2ccc(C(F)(F)F)cc2)nc2cc(Oc3ccnc(-c4ncc(C(F)(F)F)[nH]4)c3)ccc21,1.62,0.57,1.67,0.86,0.81,3.24,1.24,2.74,1.82,-0.2
CNC(=O)CN1CCC(Oc2cc3c(Nc4cccc(Cl)c4F)ncnc3cc2OC)CC1 [Sapitinib (AZD8931)],0,3.04,-12,-0.17,0.6,0.17,1.14,0.37,0.48,-0.24
CC(C)NC(=O)C1CCC(n2c(NC(=O)c3ccc(F)cc3)nc3ccc(CN4CCC(C(C)(C)O)CC4)cc32)CC1 (stereo not given) [Belizatinib (TSR-011)],6.67,8.98,13,4.12,0.47,0.09,4.55,0.48,1.37,0.49
O=c1cc(N2CCOCC2)oc2c1ccc1ccccc12,0.45,0.96,1.86,0.42,0.43,0.67,-3.55,0.23,0.63,0.36
CNc1nc(Nc2cnn([C@H]3CCN(C4COC4)C[C@@H]3F)c2Cl)ncc1C(F)(F)F,1.85,10.8,5.54,0.59,0.51,0.4,5.64,0.65,0.89,0.28
COc1nccnc1NS(=O)(=O)c1ccc(NC(=O)/C=C/c2ccc([N+](=O)[O-])s2)cc1 [Necrosulfonamide],-0.33,-1.15,-2.3,-0.14,0.41,0.39,-0.03,0.79,0.22,0.63
CO[C@@H](C)Cn1c(=O)n(C)c2cnc3ccc(-c4cncc(C(C)(C)O)c4)cc3c21,0.18,4.35,-0.98,0.31,0.49,0.43,0.71,0.7,0.91,0.7
COc1ccc(-c2nc(N3CCOCC3)c3sc(CN(C)c4ncc(C(=O)NO)cn4)cc3n2)cn1,0,0.02,-1.81,0.86,0.56,0.42,-0.08,0.84,0.56,0.26
Cc1c(NC(=O)OC[C@@H]2COCCN2)cn2ncnc(Nc3ccc4c(cnn4Cc4cccc(F)c4)c3)c12,0.21,0.64,0.54,0.43,0.46,0.75,-0.49,0.8,0.91,0.29
COc1ccc(COc2cc3oc(=O)c4cc(C(C)O)ccc4c3cc2OC)cc1 (stereo not given) [Palomid 529 (P529)],0.55,0.39,-3.05,0.84,0.78,0.66,0.23,0.68,0.97,0.03
